Data as given in ChEMBL document CHEMBL1157539, “Thousands of chemical starting points for antimalarial lead identification” (Nature, 2010).

Legend:
Format in all cases: functional
Plasmodium falciparum [1] = assay: GSK_TCMDC: Inhibition of Plasmodium falciparum 3D7 in whole red blood cells, using parasite LDH activity as an index of growth. Test compounds present at 2uM
Plasmodium falciparum [2] = assay: GSK_TCMDC: Inhibition of Plasmodium falciparum Dd2 in whole red blood cells, using parasite LDH activity as an index of growth. Test compounds present at 2uM
HepG2 = assay: GSK_TCMDC: Percent inhibition of human HepG2 cell line. Test compounds present at 10uM.

| Compound | Inhibition (Plasmodium falciparum [1]) | Inhibition (Plasmodium falciparum [2]) | Inhibition (HepG2) |
| --- | --- | --- | --- |
| O=C(O)C(F)(F)F.c1cc(CN2CCN(CCN3CCOCC3)CC2)cc(-c2ccc(-c3nc4ccccc4[nH]3)cc2)c1 | 100% | 100% | 23% |
| Cn1cc(CCNc2ccnc(N3CCC(c4ncc[nH]4)CC3)n2)c2ccccc21 | 92% | 5% | 12% |
| Cc1cccc2nc(-c3cccc(-c4cccc(NC(=O)c5cnccc5C(F)(F)F)c4)c3)[nH]c12 | 98% | 47% | 7% |
| COc1ccc(S(=O)(=O)NCCC2CCN(CCCCCNC(=O)C=Cc3ccc(Cl)c(Cl)c3)CC2)cc1 | 87% | 0% | 36% |
| Cc1cc(N[C@@H](Cc2ccccc2)C(=O)NCc2cccc(F)c2)nc(Nc2ccccc2)n1.O=C(O)C(F)(F)F | 100% | 92% | 20% |
| Cc1cc(Cl)c(Cl)cc1NC(=O)Nc1cccc(C(F)(F)F)c1 | 93% | 99% | 1% |
| Cc1cc(N)c2cc(NC(=O)/C=C/c3ccccc3Cl)ccc2n1 | 100% | 98% | 81% |
| CC(=O)N(C)/N=C/[C@H](CCc1ccccc1)NC(=O)[C@H](CC(C)C)NC(=O)c1cccc(OCCN2CCOCC2)c1 | 89% | 65% | 5% |
| Cc1cc(C(=O)OCC(N)=O)c(C)n1-c1ccc(F)cc1 | 97% | 96% | 0% |
| CC(C)(C)c1ccc(C(=O)Nc2cccc(Nc3c(C(=O)NCc4cccc(C(F)(F)F)c4)cnc4c(O)cccc34)c2)cc1.O=C(O)C(F)(F)F | 83% | 79% | 40% |
| CN1CCN(c2cc3c(cc2Cl)CCN3C(=O)Cc2ccc(Cl)c(NC(=O)Nc3cccc(C#N)c3)c2)CC1 | 99% | 40% | 0% |
| COc1ccc(CNC2CCN(C)CC2)cc1-c1ccc(S(=O)(=O)NCc2ccccc2)s1.O=C(O)C(F)(F)F | 100% | 100% | 62% |
| NC(Cc1cccc(I)c1)C(=O)NCC1CCCO1.O=C(O)C(F)(F)F (stereo not drawn) | 98% | 50% | 52% |
| COc1ccc(CNc2nc(Nc3cccc(C#N)c3)nc(Nc3cccc(C#N)c3)n2)cc1Cl | 100% | 83% | 0% |
| CC(=O)NCCCCC1NC2(C(=O)N(Cc3ccc(C(C)(C)C)cc3)c3ccccc32)C2C(=O)N(C3CCCCC3)C(=O)C12 (stereo not drawn) | 91% | 71% | 0% |
| Cl.NC(=O)N1CCN(Cc2ccc(Br)cc2)CC1 | 96% | 0% | 83% |

| Compound | Inhibition (Plasmodium falciparum [1]) | Inhibition (Plasmodium falciparum [2]) | Inhibition (HepG2) |
| --- | --- | --- | --- |
| Cc1ccc2sc(N3CCN(C(=O)c4ccc([N+](=O)[O-])o4)CC3)nc2c1C | 90% | 86% | 0% |
| COc1ccc(CNC2Cc3ccccc3C2)cc1-c1ccc(S(=O)(=O)NCCN2CCCC2)c(F)c1.O=C(O)C(F)(F)F | 100% | 69% | 44% |
| Cc1ccc(S(=O)(=O)Nc2ccc(Nc3nccc(Nc4cccc5[nH]ncc45)n3)cc2)cc1 | 90% | 5% | 57% |
| Cc1cc(Nc2cccc(C(F)(F)F)c2)nc2ccc(NC(=O)c3ccc(=O)[nH]c3)cc12 | 100% | 60% | 21% |
| COc1ccc2ccc(F)c(CCN3CCC(NCc4cc5c(cn4)OCCO5)CC3)c2n1.Cl | 96% | 36% | 15% |
| COc1ccccc1NC(=S)N/N=C/c1ccc(O)cc1O | 89% | 80% | 35% |
| CN(C)Cc1ccc2nc(-c3cccc(Cc4cc(Cl)ccc4OCc4ccc(Cl)cc4F)n3)[nH]c2c1.Cl | 93% | 26% | 43% |
| CC(Cc1ccc(NC(=O)c2ccc(CNCCc3ccccc3)cc2)cc1)NCCc1cccc(Cl)c1.Cl (stereo not drawn) | 100% | 99% | 100% |
| Cc1cc(=O)c(-c2ccc(Oc3cccc(OC(F)(F)F)c3)cc2)c(C)[nH]1 | 97% | 96% | 13% |
| COc1ccccc1-c1csc(C(=O)NCC2CCN(Cc3ccc(C(C)(C)C)cc3)C2)c1.O=C(O)C(F)(F)F (stereo not drawn) | 93% | 11% | 29% |
| CC(O)C1CCCCN1C(=O)c1cccc(-c2cccc(-c3nc4cc(F)ccc4[nH]3)c2)c1 (stereo not drawn) | 100% | 99% | 42% |
| Cc1cccc2nc(-c3cccc(-c4ccc(CNCCCN5CCCC5=O)cc4)c3)[nH]c12.O=C(O)C(F)(F)F | 100% | 38% | 5% |
| NCCNC(=O)c1ccc(-c2cnc3[nH]cc(-c4ccc(C(N)=O)cc4)c3c2)cc1 | 99% | 98% | 2% |
| COc1ccc2nccc([C@@H](O)CN3CCC(NCc4ccc5c(n4)NC(=O)CS5)C(F)C3)c2c1.Cl (stereo partly drawn) | 89% | 88% | 5% |
| O=C(Nc1cccc(CN2CCCN(Cc3ccsc3)CC2)c1)c1ccc(-c2ccccc2)cc1.O=C(O)C(F)(F)F | 90% | 11% | 30% |
